A short description of the experiment: NCI Yeast Anticancer Drug Screen. Data for the sgs1 strain (AID 173).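 Further: 0% = growth of vehicle-only control cultures.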 The following applies: S. cerevisiae sgs1 mutant, active compounds read high. Here is the method:
Growth inhibition of yeast strains with defined genetic alterations is measured as a screen for potential anti-cancer activity. Selected strains with alterations in DNA damage repair or cell cycle control were exposed to compounds and growth inhibition was measured relative to vehicle treated controls. The strain used in this assay is sgs1

The panel holds about 79,000 compounds, 15% with a hit somewhere; the sample as a whole holds those more often. Unmarked numbers belong to inactive results. Calls of active or inactive are those of the source. No stated cut-off is given here; in the data, active means growth inhibition above about 70%; inactive means the rest.

Regarding `Cc1cc(N=C2C=CC(=[N+](C)C)C=C2)c(N)cc1N`, the growth inhibition is -27% (at 1.2 µM); -25% (at 3.7 µM); 1% (at 11.0 µM); 33% (at 33.0 µM); 61% (at 100.0 µM).
For `COC(=O)c1oc([N+](=O)[O-])c(Cl)c1Cl`, the growth inhibition is, setting by setting: (at 1.2 µM) 82% (active); (at 3.7 µM) 57%; (at 11.0 µM) 78% (active); (at 33.0 µM) 96% (active); (at 100.0 µM) 96% (active).
On to `O=C(Nc1cccc(C(F)(F)F)c1)Oc1ccc(Cl)cc1C(=O)c1ccccc1`, for which the growth inhibition is, setting by setting: (at 1.2 µM) 24%; (at 3.7 µM) 30%; (at 11.0 µM) 82% (active); (at 33.0 µM) 91% (active); (at 100.0 µM) 97% (active).
`CCNc1ccc2c(c1)C(=O)N(OS(C)(=O)=O)C2=O`: the growth inhibition is 2% (at 1.2 µM); 3% (at 3.7 µM); 6% (at 11.0 µM); 15% (at 33.0 µM); 62% (at 100.0 µM).
The like results for `CCOC(=O)Nc1ccc2c(c1)Cc1ccccc1-2` were, in that order, -18%, -12%, -4%, 3% and 0%.
The like results for `CCCc1[nH]nc(C(N)=O)c1N=NN(C)C` were, in that order, 0%, -3%, 24%, 56% and 85% (active).
Taken in the same sequence, the figures for `Clc1cc(Cc2ccc(N=C/C=C/c3ccccc3)c(Cl)c2)ccc1N=C/C=C\c1ccccc1` were 12%, 7%, 8%, 8% and 41%.
On to `Cc1ccc(S(=O)(=O)Nc2ccc3c(c2)C(O)c2ccccc2-3)cc1` (stereo not given), for which the growth inhibition is -1% (at 1.2 µM); -1% (at 3.7 µM); 26% (at 11.0 µM); 86% (active) (at 33.0 µM); 57% (at 100.0 µM).

These data come from PubChem BioAssay (NCI).
